From PubChem
BH1578 lux ind: inducers of Vibrio cholerae quorum light production without autoinducers. V. cholerae BH1578 lux reporter, luminescence, 6 h. activation, % at 18.7 µM. 0.16% of 350,000 active; in the data active means activation mostly above about 9.7%, no sharp cut-off
BioA inh: blocks M. tuberculosis BioA enzyme activity | purified M. tuberculosis BioA enzyme, plate reader | inhibition, % at 9.99 µM | 0.096% of 360,000 active | AID 602481; in the data active means inhibition above about 40%
TcdB inh: blocks C. difficile toxin B glycohydrolase activity; P18177; TcdB glycohydrolase enzymatic assay, plate reader; inhibition, % at 9.99 µM; 0.24% of 350,000 active; AID 652162; in the data active means inhibition above about 10%
PfHsp40 rescue: rescue of PfHsp40-mediated yeast toxicity; S. cerevisiae expressing PfHsp40, growth rescue, ATP luminescence; growth rescue, % at 12.5 µM; 0.68% of 340,000 active; AID 504582; in the data active means growth rescue above about 28%, passing the limit was not always enough;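 further: yeast W303a lacking pdr1 and pdr3 grown in galactose medium; growth measured after three days at 30 °C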
Y pestis TopoI: blocks Yersinia pestis topoisomerase I activity; Y. pestis Topo-I cleavage product accumulation, plate reader; activity, % at 10 µM; 0.064% of 360,000 active; AID 504884; in the data active means activity above about 50%, passing the limit was not always enough
DUSP3 inh: blocks human VHR1 dual specificity phosphatase; P51452; recombinant VHR phosphatase, pNPP absorbance; inhibition, % at 13.3 µM; 0.52% of 290,000 active; in the data active means inhibition above about 50%
Target sequence (P51452 whole entry, looked up): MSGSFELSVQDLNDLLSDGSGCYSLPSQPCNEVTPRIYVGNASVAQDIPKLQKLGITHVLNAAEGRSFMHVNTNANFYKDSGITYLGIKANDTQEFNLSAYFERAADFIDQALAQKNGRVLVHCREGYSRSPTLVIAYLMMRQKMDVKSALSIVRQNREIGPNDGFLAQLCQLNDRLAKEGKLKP
Active calls of the source: *; i = inactive; · = no result shown; + = active, no number. Only some compounds are listed: those with a hit (about 1.2% of all), similar ones and a draw of the others.

SMILES | BH1578 lux ind | BioA inh | TcdB inh | PfHsp40 rescue | Y pestis TopoI | DUSP3 inh
COc1ccc(S(=O)(=O)Nc2ccc3c(c2)C(=O)N([C@H](C)CO)C[C@H](C)[C@H](CN(C)S(=O)(=O)c2ccccc2)OCCCC[C@H](C)O3)cc1 | · | · | 1 | · | · | ·
CCCc1nc(SCC(=O)N2CCC(Cc3ccccc3)CC2)c2c(=O)n(C)c(=O)n(C)c2n1 | 1 | -1 | 0 | 184* | 6 | 7
Cc1cc(C)cc(NC(=O)CSc2nc3[nH]c(=O)cc(O)c3s2)c1 | 0 | -1 | 0 | 38* | -5 | 2
COc1ccc(OC)c(NC(=O)COC(=O)c2ccc(OC)c(S(=O)(=O)N3CCCC3)c2)c1 | -1 | 1 | 1 | 0 | 3 | ·
O=C(Nc1nnc(-c2ccco2)o1)C1CC1 | 0 | 0 | 10* | -1 | -2 | 2
C[C@@H]1CCCCO[C@H](CN(C)C(=O)C2CCCCC2)[C@H](C)CN([C@H](C)CO)C(=O)c2cc(NC(=O)c3ccccc3)ccc2O1 | · | -5 | 0 | · | · | ·
COc1cccc(Cn2c(=O)oc3ccccc32)c1 | i | 2 | -7 | 0 | -1 | 53*
OCCNc1nc(Nc2ccccc2)nc2ccccc12 | 17* | 1 | · | 1 | -4 | -5
Cc1cccc(NC(=O)Cn2c(=O)n(Cc3ccco3)c(=N)c3c4c(sc32)COC(C)(C)C4)c1 | -1 | -1 | · | 0 | -5 | 52*
Cc1ccc(Nc2nc(CSc3nnc(-c4ccncc4)n3C)cs2)cc1 | -1 | 2 | · | 0 | 8 | 58*
COc1cc2c(cc1O)CC[n+]1cc3c(OC)c(OC)ccc3cc1-2 | i | 3 | 13* | -1 | -8 | 9
Cc1ccc(NC(=O)N2CCCC2C(=O)NCc2ccc3c(c2)OCO3)cc1 (stereo not drawn) | 0 | 0 | 1 | 0 | 1 | 22
CCCOc1cccc(-c2nn(-c3ccccc3)cc2/C=C(\C#N)C(=O)NCCCn2ccnc2)c1 | -1 | -2 | 1 | 45* | 21 | 17
CSC(=S)N/N=C/c1ccccc1 | 8 | -1 | 0 | 257* | -2 | 23
CSc1ncccc1C(=O)N1CCN(S(=O)(=O)c2ccc(C)cc2)CC1 | i | -1 | 8 | 0 | 3 | 26
Oc1c(Br)cc(Br)cc1CNc1cnc2ccccc2c1 | i | 1 | 0 | 1 | 3 | 22
Cc1oc2c(c1C(=O)O)C(=O)c1ccccc1C2=O | 0 | -1 | -1 | -1 | 7 | 6
Cc1[nH]n(-c2nc(-c3ccccc3F)cc(=O)[nH]2)c(=O)c1CCO | 0 | · | 0 | · | 6 | 39
COc1ccc(NC(=O)N[C@@H]2CC[C@H](CCn3cc(-c4ccccc4)nn3)O[C@H]2CO)cc1 | · | 0 | 0 | · | · | ·
COc1ccc(CCNC(=O)COC(=O)c2ccc([N+](=O)[O-])o2)cc1 | i | 0 | -3 | 123* | 2 | ·
CCOC(=O)N1CCC(NCCNC(=O)c2ccccc2Cl)CC1 | 3 | -1 | · | -2 | 2 | 7
COc1ccc(C#Cc2ccc3c(c2)O[C@H](CN(C)C(=O)Nc2cccc(OC)c2)[C@@H](C)CN([C@@H](C)CO)S3(=O)=O)cc1 | · | -1 | -2 | · | · | ·
Oc1ccc(N=Nc2ccc3c(c2)OCCO3)c2cccnc12 | i | · | 2 | 268* | -25 | 1
CC1=C(C)/C(=N\OS(=O)(=O)c2ccccc2)C=CC1=O | i | 2 | 0 | 637* | 1 | 15
O=C(/C=C/CCc1ccc2c(c1)OCO2)N1CCCCC1 | -1 | 0 | 0 | 0 | 16 | ·
SMILES | BH1578 lux ind | BioA inh | TcdB inh | PfHsp40 rescue | Y pestis TopoI | DUSP3 inh
Cc1cc(N/N=C/c2ccc(N(C)C)cc2)c2ccccc2n1 | 0 | 6 | 1 | 0 | 8 | 11
Cc1ccc(-c2csc(NC(=O)c3ccc4c(=O)n5c(nc4c3)CCCCC5)n2)cc1 | 1 | 0 | 0 | 0 | -6 | 5
CCN1CCN(C(=S)NCCc2ccccc2)CC1 | 13 | 1 | · | 0 | 12 | 57*
CC(C)(C)NC(=O)COC(=O)c1ccc(O)cc1 | · | -3 | · | 0 | -1 | -5
CC(C)COC(=O)C(C)Nc1n[nH]c(=S)[nH]c1=O (stereo not drawn) | + | · | 0 | -1 | 1 | 22
Cc1cc(NC(=O)Nc2cccc(Cl)c2)n(-c2ccccn2)n1 | 0 | · | 1 | 101* | -18 | 17
CC(C)c1ccc(OCCCCN2CCCCC2)cc1 | i | 0 | 1 | 1 | -1 | 10
Cc1cc(C)n(CC(=O)N2CCCC(N3CCN(c4ccccc4C)CC3)C2)n1 (stereo not drawn) | 4 | 0 | 1 | -1 | 11 | -9
O=C(C[C@H]1CC[C@H]2[C@@H](COC[C@H](O)CN2C(=O)Nc2ccc(Cl)c(Cl)c2)O1)NCc1ccncc1 | · | -2 | 13* | · | · | ·
O=S(=O)(c1ccccc1)c1cnn(-c2ccccc2)c1-c1ccc(F)cc1 | · | 0 | · | 49* | 2 | 18
C[C@@H]1CN([C@H](C)CO)S(=O)(=O)c2ccc(-c3ccc(C#N)cc3)cc2O[C@@H]1CN(C)Cc1cccc(F)c1 | · | 2 | 1 | · | · | ·
O=C(Nc1cccc2c1CCCC2)c1ccccc1Br | i | -2 | 1 | 1 | 9 | 52*
COc1ccc(Cc2nnc(NC(=O)C3CC(=O)N(c4ccccc4)C3)s2)cc1OC (stereo not drawn) | 0 | 1 | 1 | -2 | 20 | 58*
C[C@@H]1CN([C@H](C)CO)C(=O)Cc2cc(NS(C)(=O)=O)ccc2O[C@@H]1CN(C)C | · | 1 | 1 | · | · | ·
COc1cccc(Nc2ncc(C(=O)O)c3ccccc23)c1 | 1 | -1 | · | 1 | -7 | -2
Cc1ccc(C2CC(=O)NC(SCC(=O)Nc3nccs3)=C2C#N)cc1 (stereo not drawn) | 25* | -1 | · | 2 | -8 | 0
COc1cccc(NC(=O)COC(=O)c2ccccc2F)c1 | 0 | 1 | 1 | 0 | 1 | -3
C=CCn1cccc(C(=O)Nc2ccc(Cl)cc2)c1=O | -1 | -1 | 1 | 0 | -5 | 20
O=C(c1ccco1)N1CCN(C(=O)C2CC(c3ccc(Cl)cc3)=NO2)CC1 (stereo not drawn) | i | 2 | · | -1 | -1 | 59*
CCc1ccc(NC(=O)C2=CC(c3ccc(OC)cc3)=NS(=O)(=O)N2C)cc1 | 0 | 1 | 76* | 0 | 1 | -14
CCOC(=O)c1c(-c2ccccc2)csc1NC(=O)C(C)NCc1ccco1 (stereo not drawn) | i | · | · | 0 | 10 | 30
Cc1cc(=O)oc(C)c1C(=O)NCC(C)NC(=O)c1c(C)cc(=O)oc1C (stereo not drawn) | 1 | -3 | · | 0 | 2 | 54*
Oc1cc(-c2ccc(N3CCCCC3)nc2)cc2cccnc12 | i | -3 | · | 0 | -8 | ·
CC(C)COC(=O)N(C)C[C@@H]1OCc2ccccc2-c2c(n(C)c3ccccc23)C(=O)N([C@H](C)CO)C[C@H]1C | · | 8 | 1 | · | · | ·
N/C(=N\OC(=O)c1ccccc1F)c1cccc([N+](=O)[O-])c1 | 0 | 0 | -1 | -1 | 9 | 51*
CN1C(=O)C(=Cc2c(OCc3cnc(Cl)s3)ccc3ccccc23)C(=O)N(C)C1=O | -1 | · | 1 | 125* | 6 | -2
Cc1nn2c(NCc3ccccn3)cc(C(C)C)nc2c1-c1ccccc1 | -1 | · | 0 | 37* | 18 | 9
O=S(=O)(CCSc1ccccn1)c1nc2ccccc2s1 | i | -1 | 3 | 59* | -1 | 2
